For twelve molecules, growth results are on record in PubChem BioAssay (NCI).

Compounds without any hit were thinned out: in the full panel of roughly 83,000, 20% have a hit.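 Activity criterion: percent growth below 10, measured after cells in 96-well plates were exposed to a single compound concentration for 48 hours.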 A number with no mark means an inactive call. Activity calls are given as the source filed them.

Test systems include NCI-H23 lung; NCI-H226 lung; NCI-H322M lung; HOP-62 NSCLC; NCI-H460 lung; HOP-92 NSCLC; NCI-H522 lung; A549/ATCC NSCLC; 786-0 renal; COLO 205 colon.
What all share (experiment): NCI-60 one-dose screen, 48 h (100 = growth as untreated, 0 = no growth, -100 = all killed)
Common to all, as to conditions: 10 µM unless noted

Regarding `O=C1COCCN1c1ccc(NCc2cn(C(=O)c3ccc(Cl)cc3)c3ccccc23)cc1`, the growth with NCI-H23 lung is 54.5%; with NCI-H226 lung, -61.1% (active); with NCI-H322M lung it was 95.1%; with HOP-62 NSCLC it was 60.2%; with NCI-H460 lung it was 14.9%; with HOP-92 NSCLC, 58.2%. The growth with NCI-H522 lung was 65.6%; in the assay with A549/ATCC NSCLC it was 46.9%; with 786-0 renal, 65.8%; in the assay on COLO 205 colon, 29.3%.

As to `Cc1nc2ccccc2n1CC1C(=O)NC(=O)NC1=O`, the growth was 102% in the assay with NCI-H23 lung; 114% in the assay on NCI-H226 lung; 95.5% with NCI-H322M lung; 105% with HOP-62 NSCLC; 111% with NCI-H460 lung; 97.8% with HOP-92 NSCLC. For the same molecule, the growth in the assay on NCI-H522 lung was 94.4%; with A549/ATCC NSCLC, 96.4%; in the assay with 786-0 renal it was 103%; with COLO 205 colon it was 115%.

Take `COc1ccc(-c2nc(NN)c3c(C)nn(-c4ccc(F)cc4)c3n2)cc1`: the growth was 66.9% with NCI-H23 lung; 80% in the assay with NCI-H226 lung; 74.6% with NCI-H322M lung; 50.6% in the assay with HOP-62 NSCLC; 18.8% in the assay on NCI-H460 lung; 52.7% with HOP-92 NSCLC. The growth is 22.6% with NCI-H522 lung, 38.1% in the assay with A549/ATCC NSCLC, 38.6% in the assay on 786-0 renal and 35.4% with COLO 205 colon.

With `CSc1nc2ccc(C)cc2cc1/C=N/O`, the growth is 99.4% with NCI-H23 lung; 76.7% with NCI-H226 lung; 94.3% in the assay with NCI-H322M lung; 82.8% in the assay with HOP-62 NSCLC; 91.1% with NCI-H460 lung; 72.2% in the assay with HOP-92 NSCLC. In addition, the growth was 75.7% with NCI-H522 lung, 71.8% in the assay with A549/ATCC NSCLC, 89.9% with 786-0 renal and 102% in the assay with COLO 205 colon.

Consider `C/C(=N/NC(N)=S)c1sc(Nc2cccc(Cl)c2)nc1C`, for which the growth in the assay on NCI-H23 lung is 89.4%; with NCI-H226 lung, 92%; with NCI-H322M lung, 77.9%; in the assay with HOP-62 NSCLC it was 102%; in the assay on NCI-H460 lung, 92.9%; with HOP-92 NSCLC, 62.6%. Besides, the growth was 42.6% with NCI-H522 lung, 92.5% in the assay on A549/ATCC NSCLC, 84.3% with 786-0 renal and 84.9% in the assay with COLO 205 colon.

`COc1ccc(C(=O)n2nc(-c3ccccc3)nc2N)cc1OC`: the growth with NCI-H23 lung was 93.9%; in the assay on NCI-H226 lung, 79.9%; in the assay on NCI-H322M lung it was 89.1%; in the assay with HOP-62 NSCLC, 79.7%; with NCI-H460 lung, 98.3%; in the assay with HOP-92 NSCLC, 67%. In addition, the growth in the assay on NCI-H522 lung is 85.4%; with A549/ATCC NSCLC it was 95.1%; in the assay on 786-0 renal it was 96.1%; in the assay on COLO 205 colon, 103%.

In the case of `NCCOc1ncccc1/C=C1\c2ccccc2-c2ccc(C(F)F)cc21`, the growth in the assay on NCI-H23 lung was 42.3%; in the assay on NCI-H226 lung it was 61.8%; with NCI-H322M lung, 98.8%; in the assay with HOP-62 NSCLC, 39.9%; with NCI-H460 lung it was 9.8% (active); with HOP-92 NSCLC it was 49.6%. Further, the growth with NCI-H522 lung is 79%; in the assay with A549/ATCC NSCLC, 20.9%; in the assay with 786-0 renal it was 56.4%; in the assay on COLO 205 colon, 48.9%.

In the case of `Cc1ccc(-c2nc(SCC(=O)Nc3nc(-c4ccc(Cl)cc4)cs3)[nH]c(=O)c2C#N)cc1`, the growth with NCI-H23 lung was 95.1%; with NCI-H226 lung, 89.5%; in the assay on NCI-H322M lung it was 101%; in the assay on HOP-62 NSCLC it was 94%; with NCI-H460 lung, 105%; with HOP-92 NSCLC, -13.3% (active). For the same molecule, the growth with NCI-H522 lung was 77.5%; with A549/ATCC NSCLC, 86.7%; with 786-0 renal, 93.2%; with COLO 205 colon, 117%.

As to `Cc1nc(S(=O)(=O)c2ccccc2)c(S(=O)(=O)Cc2ccc([N+](=O)[O-])cc2)o1`, the growth was 103% in the assay on NCI-H23 lung; 88% in the assay with NCI-H226 lung; 100% with NCI-H322M lung; 88.4% in the assay with HOP-62 NSCLC; 98.5% in the assay on NCI-H460 lung; 83.1% with HOP-92 NSCLC. For the same molecule, the growth was 68.8% in the assay with NCI-H522 lung, 97.6% in the assay with A549/ATCC NSCLC, 89.1% with 786-0 renal and 112% with COLO 205 colon.

As for `Fc1cc(-c2nnc3n2NC(=Nc2ccc(Cl)cc2)CS3)c(Cl)cc1Cl`, the growth in the assay with NCI-H23 lung was 79.3%; in the assay on NCI-H226 lung, 122%; in the assay with NCI-H322M lung it was 100%; with HOP-62 NSCLC, 73.6%; with NCI-H460 lung, 96.5%; in the assay on HOP-92 NSCLC, -18.6% (active). Further, the growth was 76.3% with NCI-H522 lung, 87.5% in the assay on A549/ATCC NSCLC, 81.9% in the assay with 786-0 renal and 95.6% in the assay with COLO 205 colon.

For the molecule `Cc1ccc(/C=N\NC(=O)c2[nH]c3ccc(F)cc3c2-c2ccccc2)cc1`, the growth in the assay with NCI-H23 lung was 38%; with NCI-H226 lung, 46.4%; with NCI-H322M lung, 57.7%; in the assay with HOP-62 NSCLC, 42.3%; in the assay on NCI-H460 lung it was 3.26% (active); in the assay with HOP-92 NSCLC, 4.75% (active). For the same molecule, the growth in the assay with NCI-H522 lung is -42.3% (active); in the assay with A549/ATCC NSCLC it was 23%; with 786-0 renal it was 35.1%; in the assay on COLO 205 colon it was -78.8% (active).

In the case of `Cc1c(C(=O)/C=C/Nc2c(Cl)cc(S(N)(=O)=O)cc2Cl)sc2nc3ccccc3n12`, the growth was 99.8% in the assay with NCI-H23 lung; 99.6% with NCI-H226 lung; 107% in the assay with NCI-H322M lung; 107% with HOP-62 NSCLC; 104% with NCI-H460 lung; 111% in the assay with HOP-92 NSCLC. The growth in the assay with NCI-H522 lung was 89.9%; in the assay with A549/ATCC NSCLC, 103%; in the assay with 786-0 renal, 107%; with COLO 205 colon, 110%.
